# Laboratory results reported in PubChem BioAssay (EPA / NIEHS).
# Several values for one entry are separate records, joined by “and”; a condition that tells them apart may be missing. Identical values can stand only once. Results filed as inconclusive are left out. Some compounds were tested as several samples or in several runs, with calls that do not always agree. Activity calls are given as the source filed them. Rule for the calls: active = hit-call score of the fitted dose curve at least 0.9, where 1 is the maximum; inconclusive = response in the unintended direction; inactive = score below 0.9.
# System: not listed separately
# Assay: STM_H9_NormalizedViability: Cytotoxicity Assessment at 120 hours in the Stemina devTOX quickPredict H9 human embryonic stem cell (hESC)-based Assay (AID 2283784)
# Outline: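 CellTiter-Fluor RFU, background-subtracted, expressed relative to 0.1% DMSO neutral control by plate. Pluripotent H9 cells; treatment with daily re-dosing. Plates carried 1uM methotrexate (positive) and 5 nM methotrexate (negative) references.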
Structure (SMILES),outcome,AC50
CC(CO)OC(C)CO (stereo not given) (tested in a mixture with another compound),inactive,
COc1ccc(S(=O)(=O)N2C(=O)[C@@](c3ccccc3OC)(N3C[C@H](O)C[C@H]3C(=O)N(C)C)c3cc(Cl)ccc32)c(OC)c1,inactive,
COCCOCCOC,inactive,
Cc1cccc(Nc2cc(Cl)nc(SCC(=O)O)n2)c1C,inactive,
Nc1ccccc1N,,2.01 µM (active)
CC1=C(/C=C/C(C)=C/C=C/C(C)=C/CO)C(C)(C)CCC1,inactive,
COc1ccc2c(c1)c(CC(=O)O)c(C)n2C(=O)c1ccc(Cl)cc1,,78.1 µM (active)
CCCc1cc(=O)[nH]c(=S)[nH]1,inactive,
CN1CCN(Cc2cc(-c3ccc4[nH]c(=O)oc4c3)co2)[C@@H](c2ccc(F)cc2)C1,inactive,
O=c1[nH]cc(F)c(=O)[nH]1,,3.17 µM (active)
Cc1nc(-c2ccc3c(c2)CCN(CCC2CCC(NC(=O)/C=C/c4ccc(F)cc4)CC2)CC3)no1 (stereo not given),inactive,
CCCCc1ccc2c(n1)[C@@H](c1ccc(OC)cc1C[C@H](C)C(=O)O)[C@H](C(=O)O)[C@H]2c1ccc2c(c1)OCO2,inactive,
Oc1ccc2ccccc2c1N=Nc1ccccc1,,0.992 µM (active)
OC[C@@H](O)[C@@H](O)[C@H](O)[C@H](O)CO,inactive,
O=c1c(O)c(-c2ccc(O)c(O)c2)oc2cc(O)cc(O)c12,inactive,
Cc1oc(-c2ccccc2)nc1CCOc1cccc2c1ccn2CCC(=O)O,inactive,
COC(=O)c1ccc(O)cc1,inactive,
Cc1cc(NC(=O)C(=O)O)cc(C)c1Oc1ccc(O)c2c1CCC2,inactive,
CCCCC(CC)COC(=O)CC(C(=O)OCC(CC)CCCC)S(=O)(=O)O (stereo not given),inactive,
C=CCOC(=O)c1ccccc1C(=O)OCC=C,inactive,
Cc1c(C(=O)O)c(O)cc2c1C(=O)c1c(O)c([C@@H]3O[C@H](CO)[C@@H](O)[C@H](O)[C@H]3O)c(O)c(O)c1C2=O,inactive,

# Target: AR (gene 367) (UniProt P10275)
# Assay: ACEA_AR_antagonist_80hr: ACEA Biosciences xCELLigence Real-Time Cell Analysis on Androgen Receptor Antagonism for Proliferation (AID 2283787);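 note: 22Rv1 human prostate cancer cells with growth followed by electrical impedance; hits lower the impedance growth signal relative to DMSO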
# Outline: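 Impedance-based real-time growth of 22Rv1 prostate cells, read 80 h after dosing. Eight concentrations, 1:4 series, top 100 uM final (0.5% DMSO), n = 2; signal decrease scored against DMSO.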
# Chain of AR (gene 367) (P10275 whole entry, looked up): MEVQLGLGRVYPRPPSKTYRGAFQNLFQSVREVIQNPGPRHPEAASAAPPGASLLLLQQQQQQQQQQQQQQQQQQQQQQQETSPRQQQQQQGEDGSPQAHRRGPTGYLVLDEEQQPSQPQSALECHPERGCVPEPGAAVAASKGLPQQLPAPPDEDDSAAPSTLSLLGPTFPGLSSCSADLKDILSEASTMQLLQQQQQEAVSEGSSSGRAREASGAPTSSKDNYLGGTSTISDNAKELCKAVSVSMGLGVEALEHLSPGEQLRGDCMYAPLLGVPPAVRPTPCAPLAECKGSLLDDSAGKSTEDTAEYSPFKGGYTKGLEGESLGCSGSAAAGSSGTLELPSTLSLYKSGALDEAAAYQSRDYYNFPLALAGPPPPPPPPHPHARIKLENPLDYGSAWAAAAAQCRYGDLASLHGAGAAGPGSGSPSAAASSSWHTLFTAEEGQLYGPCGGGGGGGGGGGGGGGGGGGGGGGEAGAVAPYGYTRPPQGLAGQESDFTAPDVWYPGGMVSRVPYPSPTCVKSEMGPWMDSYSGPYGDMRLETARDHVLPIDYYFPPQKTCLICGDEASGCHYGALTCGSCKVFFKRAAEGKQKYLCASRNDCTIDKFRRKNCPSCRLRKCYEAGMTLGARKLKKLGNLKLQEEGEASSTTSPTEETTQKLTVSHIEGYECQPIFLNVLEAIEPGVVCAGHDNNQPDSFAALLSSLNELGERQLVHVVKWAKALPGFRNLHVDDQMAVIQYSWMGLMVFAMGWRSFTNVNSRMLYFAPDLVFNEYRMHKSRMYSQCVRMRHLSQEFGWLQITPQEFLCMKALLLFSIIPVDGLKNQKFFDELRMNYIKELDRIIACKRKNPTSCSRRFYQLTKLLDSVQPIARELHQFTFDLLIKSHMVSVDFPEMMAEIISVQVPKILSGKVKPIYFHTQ
Structure (SMILES),outcome,AC50
COc1ccc(C)cc1N,inactive,
CCOc1ccc2c(c1)C(C)=CC(C)(C)N2,,72.2 µM (active)
COc1ccc(S(=O)(=O)N2C(=O)[C@@](c3ccccc3OC)(N3C[C@H](O)C[C@H]3C(=O)N(C)C)c3cc(Cl)ccc32)c(OC)c1,,24 µM (active)
Cc1ccc(N(C)C)cc1,inactive,
CC(=O)Oc1ccccc1C(=O)O,inactive,
COCCOCCOC,inactive,
Cc1cccc(Nc2cc(Cl)nc(SCC(=O)O)n2)c1C,inactive,
CNC(=O)[C@H]1O[C@@H](n2cnc3c(NCc4cc(Cl)ccc4OCc4cc(C)no4)ncnc32)[C@H](O)[C@@H]1N,inactive,
COc1cc(-c2nc(NC(=O)c3cc4cc(C)cc(C)c4n3CC(=O)O)sc2CCC2CCCCC2)c(OC)cc1Cl,,11.6 µM (active)
CN[C@H]1CC[C@@H](c2ccc(Cl)c(Cl)c2)c2ccc(S(N)(=O)=O)cc21,,13.1 µM (active)
COc1ccc2c(c1)c(CC(=O)O)c(C)n2C(=O)c1ccc(Cl)cc1,,34.1 µM (active)
Cc1ccc(C)c(C)c1,inactive,
CCCCCC(=O)O,inactive,
Cc1nc(-c2ccc3c(c2)CCN(CCC2CCC(NC(=O)/C=C/c4ccc(F)cc4)CC2)CC3)no1 (stereo not given),,23.2 µM (active)
Cc1ccc(C)c(O)c1C,inactive,
COc1cc(/C=C/C(=O)CC(=O)/C=C/c2ccc(O)c(OC)c2)ccc1O,,25.9 µM (active)
Cc1cc(NC(=O)C(=O)O)cc(C)c1Oc1ccc(O)c2c1CCC2,inactive,
COCCOC[C@H](CC1(C(=O)NC2CCC(C(=O)O)CC2)CCCC1)C(=O)Oc1ccc2c(c1)CCC2 (stereo not given in full),,18.2 µM (active)
Cc1cccc([N+](=O)[O-])c1C,inactive,
O=C(O)Cc1ccccc1Nc1c(Cl)cccc1Cl,,70.9 µM (active)
CCCCCCCCCCC,inactive,

# System: not listed separately
# Assay: ATG_M_06_XSP2: Attagene TRANS-FACTORIAL Multi-Species (XSP2) HepG2 Assay for M06 Transcription Factor (Internal Marker) (AID 2283811);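 note: internal background marker reporter mRNA measured by RT-PCR and capillary electrophoresis; hits are increases in signal above the DMSO baseline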
# Outline: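 Internal-marker reporter transcript, quantified by RT-PCR, 6-FAM labelling, HpaI digestion and capillary electrophoresis, 24 hours after dosing transfected HepG2 cells with 3 nM 6-alpha-fluorotestosterone and 1.5 nM norgestrel present; DMSO baseline.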
row,Structure (SMILES),outcome
1,CC(C)(C)c1cc(O)c(C(C)(C)C)cc1O,inactive
2,C=CCOC(=O)c1ccccc1C(=O)OCC=C,inactive
3,CC(=O)C(C)=CC1C(C)=CCCC1(C)C (stereo not given),inactive

# System: turtle Estrogen Receptor (ERa), gene 101933533
# Assay: ATG_trERa_XSP2: Attagene TRANS-FACTORIAL Multi-Species (XSP2) HepG2 Assay for turtle Estrogen Receptor (ERa) (AID 2283812);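 note: actives raise reporter signal above DMSO so AC50 reflects agonist activity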
# Outline: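 Readout is reporter mRNA quantified by RT-PCR with capillary electrophoresis after 24 h compound exposure, increase relative to DMSO. Uses transiently transfected human HepG2 liver cells carrying a chimeric turtle ERa-Gal4 receptor driving GAL4-UAS reporters.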
Structure (SMILES),outcome,AC50
CC(C)(C)c1cc(O)c(C(C)(C)C)cc1O,inactive,
C=CCOC(=O)c1ccccc1C(=O)OCC=C,,74.3 µM (active) and 100 µM (active)
CC(=O)C(C)=CC1C(C)=CCCC1(C)C (stereo not given),,29.9 µM (active) and 25.5 µM (active)

# Target: zebrafish Estrogen Receptor (ER1), esr1 (gene 259252) (UniProt P57717)
# Assay: ATG_zfER1_XSP2: Attagene TRANS-FACTORIAL Multi-Species (XSP2) HepG2 Assay for zebrafish Estrogen Receptor (ER1) (AID 2283816)
# Outline: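 After 24 h compound exposure, RNA from transfected HepG2 cells was reverse-transcribed and reporter transcripts resolved by capillary electrophoresis. The TRANS format reads exogenous zebrafish ER1-Gal4 chimera activity on GAL4-UAS elements; gain of signal against DMSO.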
# Chain of zebrafish Estrogen Receptor (ER1), esr1 (gene 259252) (P57717 whole entry, looked up): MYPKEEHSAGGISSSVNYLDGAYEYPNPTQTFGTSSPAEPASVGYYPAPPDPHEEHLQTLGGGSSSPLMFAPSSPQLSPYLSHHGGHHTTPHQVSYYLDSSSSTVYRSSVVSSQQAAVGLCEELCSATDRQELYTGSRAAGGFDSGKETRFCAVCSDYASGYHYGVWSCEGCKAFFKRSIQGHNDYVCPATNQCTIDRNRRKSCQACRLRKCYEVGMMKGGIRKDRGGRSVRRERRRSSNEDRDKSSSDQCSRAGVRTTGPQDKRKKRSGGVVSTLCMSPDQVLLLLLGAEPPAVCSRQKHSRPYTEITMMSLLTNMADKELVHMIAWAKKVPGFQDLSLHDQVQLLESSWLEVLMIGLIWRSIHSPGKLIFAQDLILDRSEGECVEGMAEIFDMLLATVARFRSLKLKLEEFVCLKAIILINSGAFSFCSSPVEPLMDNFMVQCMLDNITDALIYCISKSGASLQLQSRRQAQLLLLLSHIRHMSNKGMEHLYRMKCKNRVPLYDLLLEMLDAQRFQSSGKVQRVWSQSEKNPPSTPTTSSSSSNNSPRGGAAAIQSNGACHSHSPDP
Structure (SMILES),outcome,AC50
CCCc1cc(=O)[nH]c(=S)[nH]1,inactive,
CC(C)(C)c1cc(O)c(C(C)(C)C)cc1O,inactive,
C=CCOC(=O)c1ccccc1C(=O)OCC=C,inactive,
CC(=O)C(C)=CC1C(C)=CCCC1(C)C (stereo not given),inactive,34.2 µM (active)

# Target: chicken Estrogen Receptor (ERa), ESR1 (gene 396099) (UniProt P06212)
# Assay: ATG_chERa_XSP2: Attagene TRANS-FACTORIAL Multi-Species (XSP2) HepG2 Assay for chicken Estrogen Receptor (ERa) (AID 2283817);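 note: actives raise reporter signal above DMSO so AC50 reflects ER activation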
# Outline: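 Reporter mRNA induction read by RT-PCR, fluorescent labelling and capillary electrophoresis after 24 h exposure; positive-direction fit against DMSO baseline. HepG2 cells transfected with multiplexed GAL4-UAS units including chicken ERa chimera; medium contained 3 nM 6-alpha-fluorotestosterone plus 1.5 nM norgestrel.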
# Chain of chicken Estrogen Receptor (ERa), ESR1 (gene 396099) (P06212 whole entry, looked up): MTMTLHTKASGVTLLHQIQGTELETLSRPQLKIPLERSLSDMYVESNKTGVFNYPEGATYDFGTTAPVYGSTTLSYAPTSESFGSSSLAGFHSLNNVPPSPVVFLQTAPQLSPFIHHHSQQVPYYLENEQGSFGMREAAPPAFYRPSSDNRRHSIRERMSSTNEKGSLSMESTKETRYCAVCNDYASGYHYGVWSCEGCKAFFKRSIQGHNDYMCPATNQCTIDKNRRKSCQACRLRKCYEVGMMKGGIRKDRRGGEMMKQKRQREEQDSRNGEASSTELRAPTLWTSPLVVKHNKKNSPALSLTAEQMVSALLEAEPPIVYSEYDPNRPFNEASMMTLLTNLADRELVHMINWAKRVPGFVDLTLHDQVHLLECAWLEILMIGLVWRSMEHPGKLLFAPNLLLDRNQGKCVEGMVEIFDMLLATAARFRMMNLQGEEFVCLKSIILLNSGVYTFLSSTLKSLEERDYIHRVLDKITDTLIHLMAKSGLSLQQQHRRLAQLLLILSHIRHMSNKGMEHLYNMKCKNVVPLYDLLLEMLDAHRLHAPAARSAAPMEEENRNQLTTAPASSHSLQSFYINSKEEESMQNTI
Structure (SMILES),outcome,AC50
CC(C)(C)c1cc(O)c(C(C)(C)C)cc1O,inactive,
C=CCOC(=O)c1ccccc1C(=O)OCC=C,inactive,62.3 µM (active)
CC(=O)C(C)=CC1C(C)=CCCC1(C)C (stereo not given),,19.8 µM (active) and 14 µM (active)

# System: zebrafish Estrogen Receptor (ER2a), gene 317734
# Assay: ATG_zfER2a_XSP2: Attagene TRANS-FACTORIAL Multi-Species (XSP2) HepG2 Assay for zebrafish Estrogen Receptor (ER2a) (AID 2283818);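 note: hits raise reporter mRNA so AC50 reflects activation of zebrafish ER2a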
# Outline: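 Multiplexed trans-reporter readout: RT-PCR then capillary electrophoresis of reporter transcripts after 24 h compound treatment. Human HepG2 carries transfected zebrafish ER2a-Gal4 chimera; 3 nM 6-alpha-fluorotestosterone plus 1.5 nM norgestrel present. Induction scored against DMSO.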
Structure (SMILES),outcome,AC50
CC(C)(C)c1cc(O)c(C(C)(C)C)cc1O,inactive,
C=CCOC(=O)c1ccccc1C(=O)OCC=C,inactive,
CC(=O)C(C)=CC1C(C)=CCCC1(C)C (stereo not given),,15 µM (active) and 19.8 µM (active)
